Screening data from PubChem.
CSC inhib: cancer stem cell viability inhibitors, primary screen, luminescence | inhibition, % at 7.5 µM | 300,000 tested, 1.1% active | AID 2717, 2010 | cancer stem cell-like cells viability; in the data active = inhibition above about 75%; tested in HMLE shEcad cells
Mdm2-MdmX inh: inhibitors of human Mdm2-MdmX association, primary screen, cell-based, luminescence, split luciferase, SaOS-2, uHTS | Protein Mdm4 (Homo sapiens) + E3 ubiquitin-protein ligase Mdm2 (Homo sapiens), … | SaOS-2 split-luciferase Mdm2/MdmX complementation | inhibition, % at 8 µM | 330,000 tested, 3% active;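 active = inhibition of at least 50% at 8 µM in the primary screen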
Target sequence (O15151 whole entry, looked up): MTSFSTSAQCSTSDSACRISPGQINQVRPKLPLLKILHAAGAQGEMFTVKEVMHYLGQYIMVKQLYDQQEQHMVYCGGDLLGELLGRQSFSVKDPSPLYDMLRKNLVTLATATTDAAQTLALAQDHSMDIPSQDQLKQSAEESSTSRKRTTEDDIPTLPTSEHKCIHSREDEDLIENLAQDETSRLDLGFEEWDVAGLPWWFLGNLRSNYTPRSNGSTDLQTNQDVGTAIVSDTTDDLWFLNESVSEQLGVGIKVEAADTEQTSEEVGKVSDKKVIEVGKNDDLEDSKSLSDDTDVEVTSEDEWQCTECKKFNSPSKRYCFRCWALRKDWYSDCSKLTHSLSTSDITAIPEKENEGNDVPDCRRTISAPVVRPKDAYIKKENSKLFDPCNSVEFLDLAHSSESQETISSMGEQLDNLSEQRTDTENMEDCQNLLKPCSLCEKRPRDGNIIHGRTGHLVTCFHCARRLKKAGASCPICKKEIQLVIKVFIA
Target sequence (Q00987 whole entry, looked up): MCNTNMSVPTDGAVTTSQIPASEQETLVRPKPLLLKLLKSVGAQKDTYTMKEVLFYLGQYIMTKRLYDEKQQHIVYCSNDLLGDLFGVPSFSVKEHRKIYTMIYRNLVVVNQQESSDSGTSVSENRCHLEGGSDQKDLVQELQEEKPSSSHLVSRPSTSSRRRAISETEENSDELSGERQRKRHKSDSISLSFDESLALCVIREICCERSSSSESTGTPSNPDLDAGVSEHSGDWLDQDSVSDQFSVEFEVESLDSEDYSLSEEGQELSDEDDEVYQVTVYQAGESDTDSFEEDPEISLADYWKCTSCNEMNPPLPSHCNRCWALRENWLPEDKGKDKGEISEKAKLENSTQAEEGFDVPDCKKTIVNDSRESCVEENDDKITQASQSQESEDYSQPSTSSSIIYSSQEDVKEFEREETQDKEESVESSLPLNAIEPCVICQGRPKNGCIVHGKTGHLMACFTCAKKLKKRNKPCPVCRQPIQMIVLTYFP
Gli-Sufu antag: Gli-Sufu pathway antagonists, primary screen, luciferase luminescence, Sufu-KO-LIGHT cells, uHTS; Sufu-KO-LIGHT fibroblasts, Gli luciferase reporter luminescence; inhibition, % at 5 µM; 340,000 tested, 0.74% active; AID 588413, 2011;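 active = inhibition above about 55%, limit read from the data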;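 also: 0% = DMSO-treated cells and 100% = wells with medium but no cells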
MPTP block: mitochondrial permeability transition pore inhibitors, primary screen, biochemical, isolated mouse mitochondria, absorbance. Ca2+ swelling absorbance, 30 min. inhibition, % at 10 µM. 360,000 tested, 1.4% active. AID 602449, 2012;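 active = inhibition of 50% or more, scaled per plate between neutral and stimulator controls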;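 also: 0% = DMSO wells given calcium and 100% = 1 mM EGTA wells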
Beta cell apopt: inhibitors of cytokine-induced beta cell apoptosis, primary screen, luminescence. INS-1E cytokine-induced death, ATP luminescence, 48 h; percent of positive-control rescue, neutral wells zero. AID 435005, 2010. 300,000 tested, 0.8% active. protection from apoptosis, % (concentration not given with the values);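 active = Every replicate reaches about 75%, or at least half do and their mean reaches it too, limit read from the data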;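 also: 0% = cytokine-treated negative control wells and 100% = positive control rescue; higher means more ATP so stronger rescue from cytokine killing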
NR3A LBD binder: binders of NR3A ligand-binding domain, primary screen, biophysical, differential scanning fluorimetry, uHTS. Tm shift relative to glycine control, % at 25 µM. NR3A LBD differential scanning fluorimetry, Tm shift; 0% = protein alone, 100% = glycine-bound protein. 340,000 tested, 2.5% active. Glutamate receptor ionotropic, NMDA 3A (GRIN3A) ligand-binding domain;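 active = melting temperature shift of at least 10% of the positive control shift, at one fixed dose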
Mdm2-MdmX conf: Mdm2-MdmX complex disruptors, retested hits, confirmation, luminescence, single concentration. shares compounds with Mdm2-MdmX inh. Mdm2-MdmX binding, luminescent assay. inhibition, % at 8 µM. 10,000 tested, 55% active; in the data active = inhibition above about 40%
FLuc counter: full-length luciferase signal inhibition, confirmation, counter-screen for Mdm2/MdmX interaction inhibitor project, cell-based, single concentration, SaOS-2; SaOS-2 full-length luciferase counterscreen, luminescence; shares compounds with Mdm2-MdmX inh; inhibition, % at 8 µM; 6,200 tested, 77% active; AID 504607, 2011;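 active = mean inhibition at 8 µM reaching about 37%, which flags the compound as non-specific, limit read from the data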;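 also: p53-null SaOS-2 cells with luciferase driven by a doxycycline-inducible promoter; compound on cells about two nights before reading with doxycycline added after day one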
Numbers without * were called inactive; ? = inconclusive; nt = no result shown. Hits are enriched below; roughly 6.6% of the tested compounds scored in any of these assays.

SMILES | CSC inhib | Mdm2-MdmX inh | Gli-Sufu antag | MPTP block | Beta cell apopt | NR3A LBD binder | Mdm2-MdmX conf | FLuc counter
CCOC(=O)C1(C)CCCN(C(=O)c2ccc(-c3ccccc3)cc2)C1 (stereo not given) | nt | nt | nt | -1.6 | nt | nt | nt | nt
O=C(O)/C=C/C(=O)c1ccc(O)cc1 | -13.7 | -14.3 | 3.6 | 1.3 | 0.4 | -0.4 | nt | nt
COc1ccccc1-c1cc(-c2ccc(O)cc2)nc(N)c1C#N | 19.1 | 38.0 | 10.9 | -0.2 | -7.7 | -8.8 | nt | nt
O=C(CN1C(=O)c2ccccc2C1=O)NC1CCS(=O)(=O)C1 (stereo not given) | nt | nt | nt | -1.3 | nt | nt | nt | nt
CN(C(=O)COC(=O)CNC(=O)c1cccs1)c1c(N)n(Cc2ccccc2)c(=O)[nH]c1=O | 7.7 | 4.1 | -1.6 | -2.6 | -6.6 | 1.2 | nt | nt
CN(CCCN1c2ccccc2CCc2ccccc21)CC(=O)c1ccc(Cl)cc1 | -4.4 | 16.2 | nt | nt | 0.9 | nt | nt | nt
COC(=O)c1c(C)nn(-c2ccc(F)c(Cl)c2)c1-c1cc(C)on1 | 0.3 | -3.9 | 8.1 | 1.4 | 2.8 | -1.5 | nt | nt
COc1ccc(OC)c(N(/C(N)=N/c2nc(C)cc(C)n2)S(=O)(=O)c2ccc(NC(C)=O)cc2)c1 | 13.4 | 62.8* | -2.7 | 0.9 | 0.0 | -3.4 | 25.0 | 90.1*
CCOc1ccc(-n2c(SCC(=O)Nc3ccc(Br)cc3)nc3n[nH]c(C)c3c2=N)cc1 | nt | 52.8* | 4.1 | 6.0 | 17.4 | 18.6* | 41.4* | 66.6*
C=CCn1c(O)c(N=NC(=S)Nc2ccccc2F)c2ccccc21 | 2.4 | 75.8* | 51.5 | 2.0 | 56.3 | -4.3 | 57.0* | 50.0*
Cc1ccccc1-c1cc2nc(NCCOc3ccccc3Cl)n(C)c(=O)c2s1 | nt | nt | nt | 0.2 | nt | nt | nt | nt
CCOc1cc(CC(=O)N[C@@H](CC(C)C)c2ccccc2N2CCCCC2)ccc1C(=O)O | 19.8 | 13.8 | 2.3 | -2.9 | 1.6 | -4.2 | nt | nt
N#C/C(C(N)=O)=c1/ccc2c(c1)N1C3=C(CCCC3)CC3CCCCC31N=2 (stereo not given) | 44.3 | 41.0 | 20.6 | nt | 45.7 | 1.7 | nt | nt
CCOc1ccc(CCNC(=O)Cn2ncn3nc(-c4ccc(OC)cc4)cc3c2=O)cc1 | 3.6 | 28.2 | -1.8 | 0.0 | 6.7 | -1.1 | nt | nt
COCCCNC(=O)C[C@H]1C[C@H](C(=O)N2CCOCC2)[C@@]2(C)c3[nH]c4cc(CCC(=O)N(C)C)ccc4c3CCN2C1=O | nt | 63.5* | 15.3 | -1.0 | nt | 0.2 | -23.6 | nt
O=C(NNC(=O)c1cc2cc3ccccc3nc2s1)c1ccc(F)cc1 | -9.6 | 21.6 | 48.3 | -0.7 | 0.0 | 1.3 | nt | nt
C=CCOc1c(Cl)cc(CNc2ccc(C)c(Cl)c2)cc1OC | 54.4 | 76.1* | nt | nt | 47.1 | nt | 77.3* | 96.9*
c1cc(C2CCCCC2)ccc1Oc1nc(N2CCOCC2)nc(N2CCOCC2)n1 | -16.8 | 62.7* | 3.5 | 4.8 | -1.6 | -0.7 | 16.9 | nt
CCCOc1ccc(C(=O)NNC(=S)NC(=O)c2ccco2)cc1 | 34.1 | 50.6* | 3.7 | 19.5 | 20.0 | -8.0 | 39.7 | 52.1*
COc1ccc(-c2cn[nH]c2-c2ccc(OCc3ccc([N+](=O)[O-])cc3)cc2O)cc1 | 52.7 | 86.0* | -4.3 | 11.0 | -1.9 | 30.4* | 77.2* | 22.4
CCCCSc1nc(C)cc(SCC(=O)N/N=C/c2cccc(OC)c2O)n1 | ? | 72.0* | -2.2 | 20.7 | 48.3 | 2.5 | 79.5* | 34.4
Oc1ccc(/C=N/Nc2nc(-c3ccc(Cl)cc3)cc(C(F)(F)F)n2)cc1 | 85.4* | 57.0* | 2.5 | 7.2 | -3.5 | 31.6* | 21.7 | nt
COc1ccc(C2CC(=O)CCN2S(=O)(=O)c2ccc(C)cc2)cc1 (stereo not given) | nt | nt | 0.6 | 1.3 | nt | 2.5 | nt | nt
